Test systems include T-47D breast; BT-549 breast; MDA-MB-435 melanoma; SW-620 colon; MCF7 breast; HCT-116 colon; HCC-2998 colon; KM12 colon.
Common to all, as to assay: NCI-60 one-dose screen, 48 h (100 = growth as untreated, 0 = no growth, -100 = all killed)
What all share (conditions): 10 µM unless noted

Structures are written as SMILES. Where “and” joins values, the source holds several entries; their conditions need not be identical. Equal values may be shown once. Compounds without any hit were thinned out: in the full panel of roughly 83,000, 20% have a hit.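 Plates (96-well) were seeded with cells, treated with compound at one concentration, and incubated for 48 hours before percent growth was determined.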 Calls of active or inactive are those of the source. Rule for the calls: active = growth percent below 10; inactive = the rest.

We go through 15 compounds from PubChem BioAssay (NCI).

With `OCc1cc(CN2CCCCC2)c(O)c2ncccc12`, the growth with T-47D breast was 57.4% (inactive); with BT-549 breast, 59.7% (inactive); in the assay with MDA-MB-435 melanoma, 77% (inactive); with SW-620 colon it was 39.7% (inactive); with MCF7 breast, 44.7% (inactive); in the assay with HCT-116 colon, 44.1% (inactive). Moreover, the growth in the assay with HCC-2998 colon is 51.6% (inactive); with KM12 colon, 30.2% (inactive).
For `O=C1/C(=C/c2ccc(-c3ccccc3C(F)(F)F)o2)SC(=S)N1CCc1ccc(O)cc1`, the growth was 34.8% (inactive) in the assay on T-47D breast; 61.7% (inactive) in the assay on BT-549 breast; -14.4% (active) in the assay with MDA-MB-435 melanoma; 32.1% (inactive) in the assay on SW-620 colon; 27.7% (inactive) with MCF7 breast; 33.9% (inactive) in the assay on HCT-116 colon. Also, the figures for the growth in the assay on HCC-2998 colon and in the assay with KM12 colon were 81.1% (inactive) and 28.2% (inactive), respectively.
As for `COc1ccc(Nc2nn3c(SCC(=O)c4ccc(C)cc4)nnc3s2)cc1`, the growth in the assay with T-47D breast is 73.2% (inactive); in the assay on BT-549 breast it was 92.2% (inactive); with MDA-MB-435 melanoma, 105% (inactive); in the assay with SW-620 colon, 98.1% (inactive); in the assay on MCF7 breast it was 91.8% (inactive); in the assay with HCT-116 colon it was 106% (inactive). Also, the figures for the growth in the assay with HCC-2998 colon and in the assay on KM12 colon were 111% (inactive) and 97.3% (inactive), respectively.
Regarding `O=Nc1c(O)ccc2ccccc12`, the growth is 15.5% (inactive) and 76.1% (inactive) in the assay with T-47D breast; 94.5% (inactive) and 90.8% (inactive) with BT-549 breast; -83.9% (active) and 116% (inactive) in the assay on MDA-MB-435 melanoma; 27.5% (inactive) and 83.9% (inactive) in the assay on SW-620 colon; 67.8% (inactive) and 78.1% (inactive) in the assay with MCF7 breast; 6.49% (active) and 81% (inactive) in the assay on HCT-116 colon. Further, the growth is 110% (inactive) and 97.4% (inactive) in the assay with HCC-2998 colon; 66.8% (inactive) and 109% (inactive) in the assay on KM12 colon.
On to `CCc1c2c(nc3ccc(OCc4ccc(B5OC(C)(C)C(C)(C)O5)cc4)cc13)-c1cc3c(c(=O)n1C2)COC(=O)[C@]3(O)CC`, for which the growth in the assay on T-47D breast was 0.841% (active); in the assay on BT-549 breast it was 28.8% (inactive); with MDA-MB-435 melanoma it was 9.46% (active); in the assay with SW-620 colon, 15.6% (inactive); in the assay with MCF7 breast, 2.53% (active); with HCT-116 colon, 2.03% (active). Moreover, the growth is 26.7% (inactive) in the assay on HCC-2998 colon and 0.421% (active) in the assay with KM12 colon.
In the case of `COCCn1cc(-c2csc(-c3cn(C)c4ccc(F)cc34)n2)c2cccnc21`, the growth is 25.2% (inactive) with T-47D breast; 63.8% (inactive) in the assay with BT-549 breast; 40.8% (inactive) with MDA-MB-435 melanoma; 37.6% (inactive) with SW-620 colon; 25.9% (inactive) with MCF7 breast; 75.5% (inactive) with HCT-116 colon. The growth with HCC-2998 colon is 49.6% (inactive); in the assay with KM12 colon, 40% (inactive).
For `Cc1c(C(C)(C)O)cn2ncnc(Oc3ccc(NC(=O)Nc4ccc(Cl)c(C(F)(F)F)c4)cc3)c12`, the growth in the assay on T-47D breast was 21.8% (inactive); with BT-549 breast, 58% (inactive); in the assay on MDA-MB-435 melanoma, 37.4% (inactive); in the assay on SW-620 colon, 62% (inactive); in the assay with MCF7 breast, 25.2% (inactive); with HCT-116 colon, 28.6% (inactive). The growth with HCC-2998 colon is 85.7% (inactive); in the assay with KM12 colon it was 24.8% (inactive).
On to `O=C(CCl)n1nnnc1Cc1ccccc1`, for which the growth in the assay with T-47D breast is 98.8% (inactive); with BT-549 breast, 93.7% (inactive); in the assay with MDA-MB-435 melanoma it was 103% (inactive); in the assay with SW-620 colon, 101% (inactive); in the assay on MCF7 breast it was 101% (inactive); in the assay with HCT-116 colon, 102% (inactive). For the same compound, the growth in the assay on HCC-2998 colon is 94.6% (inactive); with KM12 colon, 116% (inactive).
Take `Cc1nc2sc(C(=O)Nc3cccc4ccccc34)c(N)c2cc1C(=O)/C=C/c1ccccc1`: the growth with T-47D breast was 14.5% (inactive); in the assay on BT-549 breast, -31.1% (active); in the assay with MDA-MB-435 melanoma it was 1.56% (active); with SW-620 colon it was -8.3% (active); in the assay with MCF7 breast it was 4.27% (active); in the assay with HCT-116 colon, -52.8% (active). The growth in the assay with HCC-2998 colon is -85.4% (active); in the assay with KM12 colon, -43.7% (active).
With `COc1ccc(/C=C(\C#N)c2cc3ccccc3[nH]2)cc1`, the growth was 28.3% (inactive) in the assay on T-47D breast; 40.9% (inactive) in the assay with BT-549 breast; -32.6% (active) with MDA-MB-435 melanoma; 9.82% (active) in the assay with SW-620 colon; 13.3% (inactive) in the assay on MCF7 breast; 12.5% (inactive) in the assay with HCT-116 colon. The growth is 39% (inactive) in the assay on HCC-2998 colon and 20.4% (inactive) with KM12 colon.
Turning to `CC(=O)N1N=C(c2ccc(F)cc2)CC1c1sc(N(C)Cc2ccccc2)nc1Cl` (stereo not given), the growth with T-47D breast is 74.1% (inactive); with BT-549 breast, 95.2% (inactive); with MDA-MB-435 melanoma, 96.5% (inactive); in the assay on SW-620 colon, 99.4% (inactive); in the assay on MCF7 breast, 76% (inactive); in the assay on HCT-116 colon, 84.5% (inactive). Further, the growth in the assay on HCC-2998 colon is 91.2% (inactive); with KM12 colon, 92.4% (inactive).
Consider `Cc1nnc(NS(=O)(=O)c2ccc(N=Nc3ccc(N)nc3N)cc2)s1`, for which the growth with T-47D breast was 114% (inactive); with BT-549 breast it was 90.4% (inactive) and 108% (inactive); in the assay with MDA-MB-435 melanoma it was 115% (inactive) and 105% (inactive); in the assay on SW-620 colon, 108% (inactive) and 106% (inactive); with MCF7 breast, 105% (inactive) and 106% (inactive); in the assay on HCT-116 colon, 99.7% (inactive) and 103% (inactive). Moreover, the growth with HCC-2998 colon is 105% (inactive); in the assay on KM12 colon, 104% (inactive) and 103% (inactive).
In the case of `CC(=O)c1c(C)nc2ccccc2c1/C=C/c1cccc(C)c1`, the growth in the assay on T-47D breast is 38.6% (inactive); in the assay with BT-549 breast it was 64.2% (inactive); with MDA-MB-435 melanoma, 5.84% (active); with SW-620 colon, 29.4% (inactive); in the assay on MCF7 breast it was 24.2% (inactive); in the assay on HCT-116 colon, 32.9% (inactive). Further, the growth in the assay with HCC-2998 colon was 79.4% (inactive); in the assay on KM12 colon, 52.1% (inactive).
Regarding `Cc1ccc(NC(=O)c2sc3nc(C)c(C(=O)c4ccccc4)cc3c2N)cc1`, the growth was 87.7% (inactive) with T-47D breast; 84.7% (inactive) with BT-549 breast; 39.5% (inactive) with MDA-MB-435 melanoma; 90.8% (inactive) in the assay with SW-620 colon; 70.9% (inactive) in the assay on MCF7 breast; 97.7% (inactive) in the assay with HCT-116 colon. The growth with HCC-2998 colon is 106% (inactive); with KM12 colon, 76.2% (inactive).
With `Nc1nc(N)c2c(n1)NC(c1cccc(Nc3ccnc4cc(C(F)(F)F)ccc34)c1)CC(c1ccc(F)cc1)=N2` (stereo not given), the growth in the assay on T-47D breast is 68.3% (inactive); with BT-549 breast, 100% (inactive); in the assay with MDA-MB-435 melanoma, -24.7% (active); in the assay on SW-620 colon it was 26.4% (inactive); with MCF7 breast, 16.7% (inactive); with HCT-116 colon, 22.4% (inactive). Also, the growth in the assay on HCC-2998 colon is 54% (inactive); in the assay on KM12 colon, 30.2% (inactive).
